Experiment [1] is described as follows: qHTS assay for small molecule agonists of the p53 signaling pathway (AID 651631; calls by dose curve; note: nearly all actives have a fitted effect of over 15% in size; note: potency is the fitted concentration of half-maximal effect). In short, it runs like this:
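Read-out is beta-lactamase FRET fluorescence measured 2 h after substrate addition at room temperature, in HCT-116 cells with a p53 response element-driven reporter exposed to compounds for 16 h at 37 °C.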

A short description of experiment [2]: qHTS assay for small molecules that induce genotoxicity in human embryonic kidney cells expressing luciferase-tagged ATAD5 (AID 651632). Note: nearly all actives have a fitted effect of over 15% in size. Note: potency is the fitted concentration of half-maximal effect. A digest of the protocol: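 Increased luciferase signal from ATAD5-tagged reporter cells indicates DNA-damage-driven ATAD5 induction. HEK293T cells are treated for 16 hr at 37C before detection with Amplite.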
(qHTS replaces the single test concentration by a dilution series.)

The nature of experiment [3]: qHTS assay for small molecule agonists of the p53 signaling pathway - cell viability (AID 651633; calls by dose curve; note: nearly all actives have a fitted effect of over 30% in size; note: potency is the fitted concentration of half-maximal effect;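 for activity change, negative = cytotoxicity: p53RE-bla HCT reporter cells with a stable beta-lactamase p53 reporter; series mostly up to about 83 µM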). A digest of the protocol:
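p53RE-bla cells, seeded at 4,000 per well and rested 5 h at 37 C/5% CO2, received compounds in DMSO for 16 h at 37 C. CellTiter-Glo was then added, and luminescence was read after 30 min at room temperature to gauge cytotoxicity.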

A short description of experiment [4]: qHTS assay for small molecule disruptors of the mitochondrial membrane potential - cell viability (AID 720634; calls by dose curve;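 note: human HepG2 liver cancer cells; series mostly up to about 83 µM; nearly all actives have a fitted effect of over 20% in size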). A digest of the protocol: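 After overnight attachment at 37 C, HepG2 cells received compound or DMSO vehicle for 1 hr. Viability is then taken from ATP-driven luminescence following a 30 min room-temperature CellTiter-Glo step.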
Experiment [5] is described as follows: qHTS assay for small molecule disruptors of the mitochondrial membrane potential (AID 720635). Note: potency is the fitted concentration of half-maximal effect. In short, it runs like this:
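HepG2 cells (2,000/well) attached overnight at 37C, then took compound for 1 hr at 37C, 5% CO2. Mito-MPS dye was added for 30 min; fluorescence was read at 490/535 nm (monomers) and 540/590 nm (aggregates).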

Experiment [6] in a line: qHTS assay to test for compound auto fluorescence at 590 nm (red) in HepG2 cells (AID 720674). A digest of the protocol: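 Rose Bengal sodium served as the red fluorophore standard. HepG2 monolayers (overnight attachment, MEM with 10% FBS) were exposed to test compounds for 1 hr at 37 C and read at Ex 540/Em 590 nm.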
A short description of experiment [7]: qHTS assay to test for compound auto fluorescence at 535 nm (green) in HepG2 cells (AID 720675).
Experiment [8] can be described thus: qHTS assay to test for compound auto fluorescence at 590 nm (red) in HEK293 cells (AID 720679). A digest of the protocol: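 Autofluorescence equivalency to Rose Bengal sodium, 540/590nm, in HEK293 cells exposed overnight to 23 nL compound per well.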
Experiment [9] in a line: qHTS assay for small molecules that induce genotoxicity in human embryonic kidney cells expressing luciferase-tagged ATAD5 - cell viability (AID 651634; calls by dose curve; note: nearly all actives have a fitted effect of over 25% in size). In short, it runs like this:
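Cytotoxicity counterscreen in HEK293T cells bearing an ATAD5-luciferase reporter: live-cell protease activity measured by CellTiter-Fluor fluorescence after 15.5 hr compound exposure.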

Experiment [10] can be described thus: qHTS assay to test for compound auto fluorescence at 460 nm (blue) in HEK293 cells (AID 720678). A digest of the protocol: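 Auto fluorescence in the blue band was quantified as triamterene equivalency. HEK293 cells were seeded at 2,000/well, dosed after a 4-5 hr attachment, and kept overnight at 37C before the 405/460 nm reading.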

Unmarked numbers belong to inactive results. Records with an inconclusive call do not appear. Calls of active or inactive are those of the source. Unless noted, calls come from the whole dose curve; as a rule, active = well fitted curve in the direction sought with a large enough effect in the repeat runs; inconclusive = weak or mixed curves; inactive = no such curve, though single readings can be large; an effect the other way counts as inactive or inconclusive.
% is set by controls: 0 for no effect and ±100 for the full control effect.

For the compound `Cc1ccc(NC(=O)c2ccc(CN3CCN(C)CC3)cc2)cc1Nc1nccc(-c2cccnc2)n1`, the Potency result in experiment [1], in experiment [2], in experiment [3] and in experiment [4] was “inactive” throughout. Also, the Potency in experiment [5] is 2.11 µM (active). Further, the result in experiment [6], in experiment [7] and in experiment [8] was inactive.

As to `C=CC(O)CCCCC` (stereo unspecified), the Potency entry in [1], in experiment [2], in [3], in experiment [9] and in experiment [10] was “inactive” in each case. In addition, the call in [6], in [7] and in experiment [8] was inactive.

With `CC(=O)Nc1cccc(N)c1`, the Potency result in experiment [1], in [2], in experiment [3], in experiment [9] and in [10] was “inactive” each time. The compound was classed as inactive in [6] and in experiment [8].

Take `CC(C)Oc1ccccc1O`: the Potency result in experiment [1], in experiment [2], in [3], in [4], in experiment [5] and in [10] was “inactive” in each case. Also, the result in experiment [6] and in experiment [8] was inactive.

Turning to `O=C(O)CNc1ccccc1`, the Potency entry in [1], in experiment [2], in experiment [3], in experiment [4], in [5] and in [10] was “inactive” in each case. The call in [6], in experiment [7] and in experiment [8] was inactive.

As to `C[C@H]1C[C@H]2[C@@H]3CCC4=CC(=O)C=C[C@]4(C)[C@@]3(F)[C@@H](O)C[C@]2(C)[C@@]1(O)C(=O)COP(=O)(O)O`, the Potency entry in experiment [1], in experiment [2], in [3], in experiment [9] and in experiment [5] was “inactive” in each case. In addition, the outcome in [6], in [7] and in experiment [8] was inactive.

`Cc1ccc2c(Cl)cc(Cl)c(O)c2n1`: the Potency in [1] was 2.37 µM (active); in experiment [2], 5.96 µM (active); in [3], 0.944 µM (active); in [5] it was 9.44 µM (active). Also, the compound was classed as inactive in [6] and in experiment [8]. The Potency result in experiment [10] was “inactive”.

For the compound `O=C1c2ccccc2C(=O)C1c1ccc2ccccc2n1`, the Potency entry in [1], in experiment [3], in [9] and in experiment [10] was “inactive” throughout. The Potency was 0.0762 µM (active) in experiment [2] and 0.34 µM (active) in [5]. The compound was classed as inactive in [6] and in experiment [8].

For `CC(C)(C)NCC(O)COc1ccc(NC(=O)NC2CCCCC2)cc1` (stereo unspecified), the Potency entry in [1], in [2], in experiment [3], in experiment [9] and in [10] was “inactive” each time. Also, the compound was classed as inactive in [6] and in experiment [8].

`O=C(O)c1c2ccccc2cc2ccccc12`: the Potency entry in experiment [1], in experiment [2], in experiment [3], in experiment [9] and in [5] was “inactive” in each case. For the same compound, the compound was called inactive in experiment [6], in experiment [7] and in experiment [8].

Turning to `CC(=O)S[C@H](C(=O)N[C@H]1Cc2ccccc2[C@H]2CCC[C@@H](C(=O)O)N2C1=O)C(C)C`, the Potency result in experiment [1], in experiment [2], in experiment [3], in experiment [9] and in experiment [5] was “inactive” in each case. For the same compound, the compound was classed as inactive in [6], in experiment [7] and in experiment [8].

Turning to `CCOC(=O)CC(O)(CC(=O)OCC)C(=O)OCC`, the Potency entry in experiment [1], in experiment [2], in [3], in experiment [9] and in experiment [10] was “inactive” throughout. Also, the result in experiment [6], in experiment [7] and in [8] was inactive.

As for `COc1ccc(C(=O)Nc2ccccc2)cc1[N+](=O)[O-]`, the Potency result in [1], in experiment [2], in experiment [3] and in [9] was “inactive” in each case. In addition, the Potency in [5] was 2.75 µM (active). The compound was classed as inactive in [6], in experiment [7] and in experiment [8].

Turning to `CCN(CCCCOC(=O)c1ccc(OC)c(OC)c1)C(C)Cc1ccc(OC)cc1` (stereo unspecified), the Potency entry in experiment [1], in experiment [2], in experiment [3], in experiment [4] and in experiment [5] was “inactive” in each case. The fluorescence, relative to Rose Bengal in experiment [6] is 0.21% [at 18.6 µM]. Also, the fluorescence, % of fluorescein control in experiment [7] was 0.0889% [at 18.6 µM]. Besides, the fluorescence, % of triamterene in experiment [10] is 0.0022% [at 18.6 µM]. Besides, the fluorescence, % of fluorescent control in [8] is -0.338% [at 18.6 µM].

Turning to `CCc1cnc(C(=O)O)c(C(=O)O)c1`, the Potency result in experiment [1], in [2], in [3], in experiment [5] and in experiment [10] was “inactive” each time. Further, the call in experiment [6], in experiment [7] and in experiment [8] was inactive.

In the case of `CCCCCCCCCCCCN1CCOCC1`, the Potency result in [1], in experiment [2], in [3] and in experiment [9] was “inactive” in each case. For the same compound, the result in experiment [6], in experiment [7] and in experiment [8] was inactive.

Regarding `Clc1ccccc1-c1nc(-c2ccncc2)no1`, the Potency entry in experiment [1], in experiment [3], in experiment [9], in [5] and in experiment [10] was “inactive” throughout. Further, the Potency in [2] was 6.68 µM (active). Besides, the compound was called inactive in experiment [6], in [7] and in experiment [8].

`Cc1cc(C)n(CO)n1`: the Potency entry in experiment [1], in experiment [2], in experiment [3], in experiment [9], in experiment [5] and in [10] was “inactive” throughout. Moreover, the compound was called inactive in [6], in experiment [7] and in experiment [8].

In the case of `CCCCOC(=O)CC#N`, the Potency result in [1], in [2] and in [3] was “inactive” in each case. The call in experiment [6], in experiment [7] and in experiment [8] was inactive.

Consider `Cc1ccc(S(=O)(=O)NC(=O)NC2CCCC2)cc1`, for which the Potency entry in [1], in [2], in [3], in [4] and in [5] was “inactive” each time. Also, the call in [6], in [7] and in experiment [8] was inactive.

Regarding `[O-][n+]1ccc(Cl)cc1`, the Potency result in experiment [1], in [2], in [3], in experiment [4] and in [10] was “inactive” each time. Moreover, the outcome in [6] and in [8] was inactive.

On to `OCCCO`, for which the Potency result in experiment [1], in experiment [2], in experiment [3], in experiment [9] and in [10] was “inactive” throughout. Moreover, the outcome in experiment [6], in experiment [7] and in experiment [8] was inactive.

With `CC1(COc2ccc(CC3SC(=O)NC3=O)cc2)CCCCC1` (stereo unspecified), the Potency in [1] is 33.5 µM (active); in [3] it was 26.6 µM (active); in experiment [5] it was 6.68 µM (active). Further, the Potency result in experiment [2] and in experiment [10] was “inactive” in each case. The compound was classed as inactive in experiment [6], in [7] and in experiment [8].

Turning to `CCCC(=O)OCc1ccccc1`, the Potency result in [1], in [2], in experiment [3], in [9] and in [10] was “inactive” in each case. Further, the compound was classed as inactive in experiment [6], in experiment [7] and in experiment [8].

Regarding `CO[C@@H]1COCC[C@@H]1N[C@@H]1CC[C@@](C(=O)N2CCc3ncc(C(F)(F)F)cc3C2)(C(C)C)C1`, the Potency result in experiment [1], in experiment [2], in experiment [3] and in experiment [10] was “inactive” throughout. The compound was called inactive in experiment [6], in experiment [7] and in [8].

Regarding `NC(=O)c1ccccc1C(N)=O`, the Potency result in experiment [1], in [2], in experiment [3], in experiment [4] and in [10] was “inactive” each time. Also, the Potency in [5] was 61.4 µM (active). For the same compound, the outcome in experiment [6], in [7] and in experiment [8] was inactive.

For `CCc1ccc2c(c1)C(=O)c1ccccc1C2=O`, the Potency entry in [1], in experiment [3], in experiment [9] and in [10] was “inactive” throughout. The Potency in experiment [2] is 12.2 µM (active); in experiment [5] it was 13.7 µM (active). The outcome in experiment [6], in experiment [7] and in experiment [8] was inactive.

With `Oc1ccc(CCNCCCCCCNCCc2ccccc2)cc1O`, the Potency result in experiment [1], in [2], in experiment [3], in experiment [9] and in experiment [10] was “inactive” throughout. Moreover, the call in [6], in experiment [7] and in experiment [8] was inactive.

For the compound `CCCCCCCCCCCCCCCCCCCl`, the activation in experiment [1] is -2.7% [at 8.3 µM]; in experiment [2], 2.16% [at 8.08 µM]. Moreover, the activity change, negative = cytotoxicity in experiment [3] was -0.103% [at 8.08 µM]; in [4] it was -4.97% [at 8.08 µM]. For the same compound, the ratio activity, negative = MMP loss in [5] is -5.25% [at 8.08 µM]. In [6], the fluorescence, relative to Rose Bengal is -0.0738% [at 3.72 µM]. Further, the fluorescence, % of fluorescein control in [7] was 0.0105% [at 3.72 µM]. Also, the fluorescence, % of triamterene in experiment [10] is 0.0349% [at 3.72 µM]. For the same compound, the fluorescence, % of fluorescent control in [8] was -0.145% [at 3.72 µM].

Source of the values: PubChem BioAssay (Tox21).
